Among the data in PubChem BioAssay (NCI) are growth values, retold here.

SMILES strings stand for the structures. About 83,000 compounds went through this panel and 20% of them were active in at least one assay; those are over-represented in the sample as a whole.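 The endpoint reported here, percent growth, reads 100 for growth as untreated, 0 for no net growth and -100 for all cells dead.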 A number with no mark means an inactive call. Activity calls are given as the source filed them.

The test system of the assay is NCI/ADR-RES ovarian. In words: NCI-60 one-dose screen, 48 h (100 = growth as untreated, 0 = no growth, -100 = all killed). Particulars: 10 µM unless noted. How it is done:
Growth inhibition of the NCI/ADR-RES human […] tumor cell line is measured as a screen for anti-cancer activity. Cells are grown in 96 well plates and exposed to the test compound for 48 hours. Compounds are tested at a single concentration, which is 10^-5 M for most compounds. The reported endpoint is percent growth (GI% or GIPRCNT), where numbers from 0 - 100% represent growth inhibition, and numbers from -100% - 0 represent cell death. For example, a value of 40 represents 60% growth inhibition. A value of 0 means no net growth occurred over the course of the experiment. A value of -40 indicates 40% of cells at the beginning of the experiment died by the end of the experiment. A value of -100 means all cells are dead at the end of the experiment.
NCI-60 Human Tumor Cell Lines Screen was performed using the standard one-dose NCI protocol, which is described in more detail at https://dtp.cancer.gov/discovery_development/nci-60/default.htm.
Compounds with GIPRCNT values below 10 were considered active. Activity score was based on GIPRCNT using the following formula: […]
Score is 0 for GIPRCNT values of 100 or above, 50 for GIPRCNT values of 0, and 100 for GIPRCNT values of -100.
Turning to `N/C(=N\OC(=O)CSc1nc2ccccc2s1)c1ccc2ccccc2c1`, the growth was 104%. For the molecule `O=C(Nc1cccc(Cl)c1)Nc1nc2ccc([N+](=O)[O-])cc2s1`, the growth was 2.96% (active).

Turning to `N#C/C(=C\c1ccc(Cl)cc1Cl)C(N)=O`, the growth is 107%. For the molecule `CCCCCCCCCC[C@@H](C)[C@@H]1CC(=O)N[C@H]([C@@H](C)O)C(=O)N[C@@H](C)C(=O)N[C@H](C)C(=O)N[C@@H](CCC(N)=O)C(=O)N[C@H](Cc2ccc(O)cc2)C(=O)N[C@@H](C(C)CC)C(=O)O1` (stereo not given in full), the growth is 93.6%. The figure for `O=c1[nH]c(CCl)nc2c1cnn2-c1ccccc1` is 106%.

For the molecule `CC1CCc2c(sc3nc(SCC(=O)N/N=C/c4ccc(Cl)cc4)n(-c4ccccc4)c(=O)c23)C1` (stereo not given), the growth was 97.2%.

Turning to `COc1cc(/C=C2\SC(=O)NC2=O)ccc1OCC(=O)Nc1ccc(C(=O)/C=C/c2cc3ccccc3nc2Cl)cc1`, the growth was 97.9%. With `Cc1csc(Nc2cccc(Nc3nc(C)cs3)c2)n1`, the growth was 66.9%. The figure for `COc1cc(-c2nc(SCc3ccc(C)cc3)[nH]c(=O)c2C#N)ccc1OCc1ccccc1` is 103%; for `CCOC(=O)c1c(NCC(=O)Nc2ccc(Br)cc2)sc2c1CCCC2` it is 25.2%; for `CCN(CC)CCN1C(=O)c2c(c3c4cc(Br)ccc4[nH]c3c3ccc4ccccc4c23)C1=O` it is -76.3% (active). Under `COc1ccc(-c2nc3cc(Cl)c(Cl)cc3n2CC(=O)N=Nc2c(O)[nH]c3ccccc23)cc1` stands 44.3%; under `Cc1ccc(/C=C/c2nn3c(-c4ccco4)nnc3s2)cc1`, 104%. The figure for `CCNC(=O)Oc1ccc(/C(=C(/C)c2ccc(Cl)cc2)c2ccc(OCCN(C)C)cc2)cc1` is 74.9%; for `COc1ccc2c(C3=C(c4c[nH]c5ccccc45)C(=O)N(O)C3=O)coc2c1` it is 99.5%; for `CCN(CC)Cc1c(-c2cccc(OC(F)(F)F)c2)[nH]c2ccc(N3CCCC3)cc2c1=O` it is 92.5%. Regarding `Cc1ccc(-c2cc(-c3cccc4ccccc34)n3c(n2)nc2ccccc23)cc1`, the growth was 67.7%.

In the case of `Oc1ccc(CSc2nnc(-c3ccccc3)n2-c2ccccc2)c2cccnc12`, the growth was 8.58% (active).

Take `O=C(NNc1nc2cc(F)c(F)cc2n2cccc12)c1ccncn1`: the growth is 5.95% (active). In the case of `O=C(COc1ccc(C2SCC(=O)N2c2ccc(F)cc2)cc1)c1ccccc1` (stereo not given), the growth was 94.2%. The figure for `Cc1cc(F)cc(NS(=O)(=O)c2ccc(-c3cnc(C4CC4)o3)cc2)c1` is 6.6% (active); for `C#C[C@]1(O)CC[C@H]2[C@@H]3CC=C4c5sc(Nc6cc(OC)ccc6OC)nc5CC[C@]4(C)[C@H]3CC[C@@]21C` it is 55.6%.

Regarding `COc1ccc(NC(=O)Cn2cc(CN3C(=O)c4ccc([N+](=O)[O-])cc4C3=O)nn2)cc1`, the growth is 100%.

Turning to `CCOC(=O)CC(=O)CSC1=NC2C(NN1)N(C)C(=O)N2C` (stereo not given), the growth is 80.1%.

Take `Clc1ccccc1/C=C/c1nn2c(-c3ccncc3)nnc2s1`: the growth was 106%. The figure for `c1cncc(-c2cn3nc(-c4c[nH]c5ccccc45)sc3n2)c1` is 18.3%; for `CCN1CCN(Cc2ccc(C(=O)Nc3nc4ccc(Oc5ccnc(C(=O)NC)c5)cc4s3)cc2C(F)(F)F)CC1` it is 67%. As for `CCc1ccc(NC(=O)N[C@@H](Cc2cccc(F)c2)C(=O)N[C@@H]2C(=O)N3CCC[C@H]3C(=O)N3CCCC[C@H]3C(=O)N[C@@H](C)C(=O)N3C[C@H](C)C[C@H]3C(=O)O[C@H]2C)c(F)c1`, the growth is 18.4%.

Take `COC[C@]12CC[C@@H](C)[C@H](C)[C@H]1C1=CC[C@@H]3[C@@]4(C)CCCNC(C)(C)[C@@H]4CC[C@@]3(C)[C@]1(C)CC2`: the growth was 44.3%. The figure for `O=C(NNc1nc2cc(F)c(F)cc2n2cccc12)c1cccnn1` is -0.232% (active); for `CNC(=O)c1cc(Oc2ccc3nc(NC(=O)c4cccc(C(F)(F)F)c4)sc3c2)ccn1` it is 101%.

With `Cc1cc(C(=O)Nc2ccc(SC#N)cc2)c(C)o1`, the growth is 100%. On to `CS(=O)(=O)c1nccc(-c2c(-c3ccc(F)c(OCCc4ccccc4)c3)nc3sccn23)n1`, for which the growth was 95.9%. Under `COc1cc2c3c(n(CCCNC4CCCC4)c(=O)c2cc1OC)-c1cc2c(cc1C3=O)OCO2` stands 51.9%; under `C#C[C@]1(O)CC[C@H]2[C@@H]3CC=C4c5sc(Nc6nc(C)cc(OC)n6)nc5CC[C@]4(C)[C@H]3CC[C@@]21C`, 62.7%; under `C=CCn1c(SCC(=O)Nc2cccc(C(=O)/C=C/c3ccc(Cl)cc3)c2)nc2ccccc2c1=O`, 91%.

As for `CSc1ccc(/C(=N/N=C(N)N)c2ccccc2)cc1`, the growth is 40.3%. The figure for `Cc1ccc(NC(=O)c2cc(/C=C/C(=O)NO)cc(C(F)(F)F)c2)cc1Nc1nccc(-c2cccnc2)n1` is 87.8%. Under `C#C[C@]1(O)CC[C@H]2[C@@H]3CC=C4c5sc(Nc6cccc(Cl)n6)nc5CC[C@]4(C)[C@H]3CC[C@@]21C` stands 23%; under `COc1cc2c3c(n(CCCNC4CCCCC4)c(=O)c2cc1OC)-c1cc2c(cc1C3=O)OCO2`, -22.9% (active).
